Screening results as filed in PubChem.
A selection: hits, their analogues and other compounds. The true share with any hit is near 18%.
TDP1 inh – TDP1 (human) enzyme inhibition. recombinant TDP1, AlphaScreen DNA substrate cleavage. 350,000 compounds, 0.28% hits. Potency, µM (titrated, usually from 130 µM), for inactives: at the highest dose activity change, negative = inhibition, most hits filed as inhibitors. Q9NUW8; note: nearly all actives have a fitted effect of over 40% in size
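E. coli-derived human Tdp1, 1 nM final. Cpd preinc 15 min RT; substrate 15 nM final, 5 min RT; AS bead mix 10 ug/ml final, 10 min RT. Signal loss = tyrosine-FITC cleavage. No-enzyme wells = max signal.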
VDR inhibitor – vitamin D3 receptor (human) inhibition; P11473; VDR-SRC2-3 peptide fluorescence polarization, 2 h; Potency, µM, for the others: max response, negative = inhibition, most hits filed as inhibitors; 400,000 compounds, 0.93% hits
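Inhibition of the VDR/SRC2-3 peptide interaction is quantified by fluorescence polarization. Compounds (23 nl, pintool) incubate with the reagents for 2 hours at ambient room temperature.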
TDP1 cell CPT – DT40-hTDP1 cell growth loss with CPT; Potency, µM (highest dose often 46.2 µM), for inactives: top-dose activity change, negative = growth inhibition, most hits filed as inhibitors; chicken DT40 Tdp1-/-;hTDP1 cells + 20 nM CPT, ATP luminescence, 48 h; 420,000 compounds, 12% hits; AID 686979; note: nearly all actives have a fitted effect of over 55% in size
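Chicken DT40 Tdp1-/- cells stably complemented with human TDP1 were seeded at 400 cells/well in medium containing 20 nM camptothecin, exposed to pin-transferred compounds, and grown at 37 °C for at least 48 hr. Viability was read as ATP luminescence.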
PLK1 PBD block – inhibitors of human PLK1 polo-box domain binding; P53350; Plk1 PBD binding of FITC phosphopeptide, fluorescence polarization; Potency, µM, for the others: max response, negative = inhibition, actives largely listed as inhibitors; 360,000 compounds, 2.8% hits; note: series mostly up to about 57 µM; nearly all actives have a fitted effect of over 65% in size
KAT2A inh – GCN5L2 (KAT2A) acetyltransferase inhibition | 390,000 compounds, 0.21% hits | GCN5L2 HAT assay, ThioGlo1 CoA-SH fluorescence | Potency, µM (highest dose often 58.9 µM), for the others: top-dose activity change, negative = inhibition, usual class: inhibitors
Target sequence (Q92830 whole entry, looked up): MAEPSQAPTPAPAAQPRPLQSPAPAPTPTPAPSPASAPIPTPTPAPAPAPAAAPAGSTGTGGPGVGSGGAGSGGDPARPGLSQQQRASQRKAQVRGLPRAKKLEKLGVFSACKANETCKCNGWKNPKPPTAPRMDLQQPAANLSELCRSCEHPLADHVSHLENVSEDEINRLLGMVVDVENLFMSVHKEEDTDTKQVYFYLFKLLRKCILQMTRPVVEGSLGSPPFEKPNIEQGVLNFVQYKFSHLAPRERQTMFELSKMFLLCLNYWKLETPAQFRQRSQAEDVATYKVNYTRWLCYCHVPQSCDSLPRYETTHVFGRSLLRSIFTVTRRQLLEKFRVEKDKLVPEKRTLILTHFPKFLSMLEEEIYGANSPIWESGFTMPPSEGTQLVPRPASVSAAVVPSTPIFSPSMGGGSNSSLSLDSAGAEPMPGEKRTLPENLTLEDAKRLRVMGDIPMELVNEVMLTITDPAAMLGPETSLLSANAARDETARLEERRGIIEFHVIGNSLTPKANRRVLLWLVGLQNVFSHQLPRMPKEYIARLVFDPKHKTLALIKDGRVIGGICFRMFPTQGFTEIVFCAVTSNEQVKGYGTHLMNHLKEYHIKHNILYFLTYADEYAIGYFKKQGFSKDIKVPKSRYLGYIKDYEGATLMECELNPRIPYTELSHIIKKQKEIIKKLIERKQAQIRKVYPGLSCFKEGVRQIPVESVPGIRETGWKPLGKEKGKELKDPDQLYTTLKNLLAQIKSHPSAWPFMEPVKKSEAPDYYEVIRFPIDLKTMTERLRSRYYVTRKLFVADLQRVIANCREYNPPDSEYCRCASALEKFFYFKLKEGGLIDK
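GCN5L2 (20 nM) in 50mM HEPES pH 7.5, 0.1mM EDTA, 0.01% Tween-20 preincubated 15 min with compounds at room temperature. Reaction started with H3(1-25) 75uM, acetyl-CoA 70uM, ThioGlo1 50uM; CoA-thiol fluorescence (Ex340/Em540) read at 0 and 20 min.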
TDP1 cell noCPT – qHTS for Inhibitors of human tyrosyl-DNA phosphodiesterase 1 (TDP1): qHTS in cells in absence of CPT; 420,000 compounds, 15% hits; DT40 Tdp1-/- hTDP1 cells, no CPT, ATP luminescence, 48 h; AID 686978, 2013; Potency, µM (highest dose often 46.2 µM), for inactives: at the highest dose activity change, negative = growth inhibition, most hits filed as inhibitors; note: nearly all actives have a fitted effect of over 55% in size
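No-CPT arm: Tdp1-/-;hTDP1 DT40 cells (400/well) plus compounds, incubated ≥48 hr at 37 °C. Readout CellTiter-Glo luminescence.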
* = called active by the depositor; ? = inconclusive; . = not tested or not shown; [ ] = dose if it differs, or a comment. Calls come from the whole dose curve; as a rule, active = well fitted curve in the direction sought with a large enough effect; inconclusive = small, poorly fitted or top-dose-only effect, or another doubt; inactive = no such curve, though single readings can be large; an effect the other way counts as inactive or inconclusive. % is set by controls: 0 for no effect and ±100 for the full control effect; potency is the fitted concentration of half-maximal effect.

SMILES | TDP1 inh | VDR inhibitor | TDP1 cell CPT | PLK1 PBD block | KAT2A inh | TDP1 cell noCPT
COc1cccc(-c2ccc3ncnc(NCCc4c[nH]c5ccc(OC)cc45)c3c2)c1 | . | 5% | 23µM* | . | -21% | 21µM*
O=C(Nc1ccc(C(F)(F)F)cc1)C1CCN(S(=O)(=O)c2ccc(N3CCCC3=O)cc2)CC1 | 0% | -22% | 2.6µM* | -3% | -5% | ?
CC(C)COc1ccc(C(=O)N2CCCCC2CCN2CCCCC2)cc1 (stereo not drawn) | 7% | 0% | ? | . | 2% | ?
CCOC(=O)N1CCN(C(=O)C[C@@H]2C[C@@]3(C(=O)OC)CC(C)(C)CC=C3N(Cc3cccc4ccccc34)C2=O)CC1 | . | . | 16µM* | 3% | . | 18µM*
COc1ccc(C(CNc2ncnc3sc(C)c(C)c23)N(C)C)cc1 (stereo not drawn) | . | -1% | ? | -7% | -1% | 23µM*
Cc1cc(N2CCOCC2)nc(NCc2ccccc2)n1 | 5% | -4% | 21µM* | -6% | -1% | 13µM*
CCN(CC)S(=O)(=O)c1ccc2c(c1)N(CC(=O)NCc1ccc(F)cc1)C(=O)CO2 | 3% | -5% | -19% | . | 3% | -17%
CN1CCN(S(=O)(=O)c2cccs2)CC1 | -8% | 0% | 0% | 0% | ? | 7%
COc1ccc(-c2sc(Nc3ccccc3)n[n+]2-c2ccc(F)cc2)cc1Br | . | -11% | 5.8µM* | ? | -3% | 18µM*
Cc1cc(S(=O)(=O)NCc2ccc(N3CCN(C)CC3)cc2)c(C)s1 | 4% | 9% | ? | 2% | 0% | 21µM*
Cc1noc(C)c1COc1ccc(C(=O)NNC(=O)c2ccccc2)cc1 | . | -6% | 5.2µM* | -6% | -4% | 4.6µM*
COCCc1nn2c(=O)cc(COC(=O)c3ccc4c(c3)OCO4)nc2s1 | . | -3% | -2% | . | -10% | -14%
CC(C)C(=O)N1CCN(c2ccc(NC(=O)c3ccc4c(c3)OCCO4)cc2Cl)CC1 | 2% | -19% | ? | -5% | -2%[0.501 µM] | 23µM*
Cn1cc(C(=O)C(=O)N2CCc3ccccc32)c2ccccc21 | 3% | 2% | -17% | -4% | 0% | -19%
O=C(CCS(=O)(=O)c1nc(-c2cccs2)cc(C(F)(F)F)n1)Nc1ccc(OC(F)(F)F)cc1 | 6% | 14µM* | ? | . | -6% | -24%
Cn1cc(CC(=O)N2CCN(c3ccccc3F)CC2)c2ccccc21 | 4% | -5% | ? | -12% | -10% | ?
O=C(N/N=C1\SCC(=O)N1CCc1ccccc1)c1cccs1 | 4% | -4% | 2% | -19% | -4% | 1%
Cc1cccc2cc(/C=N/NC(=O)c3ccncc3)c(Cl)nc12 | . | -5% | -3% | 0% | 22% | 15%
Cc1cc2[nH]c(=O)cc(-c3ccccc3)n2n1 | 5% | -13% | -13% | -10% | -4% | ?
CCOC(=O)C1CCCN(C(=O)c2ccc3c(c2)N(Cc2ccc(Cl)cc2)C(=O)c2ccccc2S3=O)C1 (stereo not drawn) | 9% | 2% | ? | . | -4% | ?
COc1cc(/C=C/C(=O)Nc2cccc(S(=O)(=O)N3CCOCC3)c2)ccc1OCC#N | 0% | -3% | ? | -2% | -11% | ?
Cc1cc(/C=N/NC(=O)c2cccc([N+](=O)[O-])c2)c(C)n1-c1ccccc1 | 5% | -1% | ? | -13% | 1% | ?
Cc1cc(C)n(C(=O)/C(C#N)=N/Nc2cc(Cl)cc(Cl)c2)n1 | 11% | -7% | 3.3µM* | -28% | -4% | 2.6µM*
CCOc1cc(S(=O)(=O)n2cc(-c3ccc(F)cc3)c(N)n2)cc(OCC)c1OCC | 1% | 11% | ? | -5% | -16% | 13µM*
COCOc1cc(OC)ccc1C(=O)/C=C/c1ccc2c(c1)OCO2 | 10% | . | . | . | . | .
